Reference: PubChem BioAssay AID1159580 (chemical genetic matrix, 2015)
Among all 5,500 compounds or so, about 2,000 (36%) were called active. Inconclusive results (about 18%) are left out. Rule as the data show it: active = normalized growth mostly below about 0.91 (no sharp cut-off); inconclusive = no clear call, values can overlap the other calls; inactive = mostly above about 0.92. The list shows a part of the results.

Experiment: chemical genetic growth profiling, strain panel (AID 1159580);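 also: tested at 20 µM; growth read once vehicle control cultures reached saturation at 30 °C; 1 = growth at the plate median or of vehicle wells; lower values mean less growth of the strain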
Settings: S. cerevisiae deletion strains, growth OD

Measured: normalized growth

CC(=O)O[C@H]1C[C@@H]2CC[C@@H]3[C@H](CC[C@@]4(C)[C@H]3C[C@H]([N+]3(C)CCCCC3)[C@@H]4OC(C)=O)[C@@]2(C)C[C@@H]1[N+]1(C)CCCCC1
inactive: locus YAL040C, strain CLN3, stronger effect = lower value 0.985 | locus YCL061C, strain MRC1 (second series), stronger effect = lower value 0.988 | locus YDR150W, strain NUM1, stronger effect = lower value 0.998 | locus YDR363W, strain ESC2, stronger effect = lower value 0.989 | locus YER002W, strain NOP16, stronger effect = lower value 1 | locus YGR078C, strain PAC10, stronger effect = lower value 0.996 | locus YNL128W, strain TEP1, stronger effect = lower value 1 | locus YNL175C, strain NOP13, stronger effect = lower value 1.03 | locus YNL197C, strain WHI3, stronger effect = lower value 0.998 | locus YNL224C, strain SQS1, stronger effect = lower value 0.984 | locus YNL322C, strain KRE1, stronger effect = lower value 1.01 | locus YOR083W, strain WHI5 (second series), stronger effect = lower value 0.959 | locus YPL055C, strain LGE1, stronger effect = lower value 0.98 | locus YPL241C, strain CIN2, stronger effect = lower value 0.987
